Compound activity (PubChem)
Only some compounds are listed: those with a hit (about 3.4% of all), similar ones and a draw of the others.
MITF primary – blocks human microphthalmia-associated transcription factor. AlphaScreen MITF homodimerization, bead proximity signal. inhibition, % at 2.6 µM. 650,000 tested, 0.91% active. AID 1259374; in the data active = inhibition above about 50%;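 note: 0% = vehicle wells with protein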
GPR151 activ – activators of human GPR151; PathHunter beta-arrestin GPR151 cells, luminescence; 650,000 tested, 1% active; Q8TDV0; activation, % at 11.2 µM; in the data active = activation above about 4.9%;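 note: 0% = median of compound wells and 100% = cells with positive control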
FBW7 activator – activators of human E3 ligase FBW7. Q969H0. AlphaScreen FBW7–phospho-cyclin E peptide binding, activator screen. normalized activity (activation), % at 26.1 µM. 650,000 tested, 0.13% active; in the data active = normalized activity above about 1.9%;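 note: purified mutant Fbw7 with reduced substrate affinity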
TEAD-YAP inh – TEAD-YAP interaction inhibition; HEK-TIYL cells, TEAD-Gal4/YAP UAS-luciferase luminescence; inhibition, % at 9.12 µM; 640,000 tested, 1.4% active; in the data active = inhibition above about 32%;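 note: 0% = median of test compound wells and 100% = reference inhibitor wells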
* = called active by the depositor.

SMILES	MITF primary	GPR151 activ	FBW7 activator	TEAD-YAP inh
CC(C)CC(C(=O)N1CCCCCC1)N1Cc2ccccc2C1=O (centres undefined)	-0.2	-0.1	0.0	4.0
C=CCn1c(SCc2cccc(C)c2)nc2c1c(=O)[nH]c(=O)n2C	-7.5	-0.5	-0.3	44.6*
CCCOc1ccc(N2C(=O)CC(N3CCCCC3)C2=O)cc1 (centres undefined)	5.5	-0.8	0.0	4.4
O=C1NC(c2ccc(F)cc2)C(C(=O)c2ccccc2)C(O)(C(F)(F)F)N1 (centres undefined)	1.5	0.0	-0.1	-3.4
CCC(C)(C)c1ccc(OCCCC[n+]2cccc(C)c2C)c(C(C)(C)CC)c1	-15.4	1.0	0.1	87.7*
Cc1cc(C)c(NS(=O)(=O)c2ccc3[nH]c(=O)oc3c2)c(C)c1	13.6	-0.6	6.3*	4.6
CC(C)N(C)Cc1nnnn1CC(=O)N1CCN(c2nc3ccccc3o2)CC1	6.5	0.1	0.0	15.0
C#CCOc1ccc(/C=C2\C(=O)ON=C2C)cc1OC	67.7*	1.5	-0.4	-9.5
CCOC(=O)C1C(c2ccc(F)cc2)NC(=S)NC1(O)C(F)(F)F (centres undefined)	5.3	0.3	-0.2	9.6
c1ccc2c(NC3CC3)nc(N3CCCC3)nc2c1	3.4	-0.4	0.6	32.3*
COc1cccc2c(SCC(=O)Nc3ccc4c(c3)OCO4)nccc12	-0.1	-1.1	0.6	48.3*
CC1CC(C)(C)NC(=S)N1CC(=O)Nc1nccs1 (centres undefined)	5.8	1.4	0.0	-7.0
Oc1cccc(/C=C/c2ccc3cccc(O)c3n2)c1	6.2	-4.3	0.1	47.4*
Oc1cccc(-c2cnn3c(NCCc4ccccn4)ccnc23)c1	-12.7	0.1	-0.4	84.7*
COc1ccc(/C=c2\sc3nc(-c4cccs4)nn3c2=O)cc1	7.4	-0.9	-0.1	-2.0
Clc1ccc(-n2ncc3c(N4CCCCC4)ncnc32)cc1	-10.2	-1.0	0.1	96.0*
O=C(N/N=C/c1cccc(O)c1)c1n[nH]c2c1CCC2	11.1	-5.5	0.1	46.2*
COc1cc(C(c2cc(Cl)c3cccnc3c2O)N2CCCC2)cc(OC)c1OC (centres undefined)	36.6	1.2	-0.9	15.6
COCCNC(=O)C1CC(c2ccc(OC)c(OC)c2)=NO1 (centres undefined)	-9.3	0.2	0.1	-2.3
CC(=O)Oc1ccc(C(=O)O/N=C(\N)c2ccccn2)cc1	-6.8	-7.6	0.0	50.3*
CCC1CCCCN1CCNS(=O)(=O)c1cc(Br)cc2c1N(C(C)=O)CC2 (centres undefined)	7.5	-0.8	-0.1	1.3
Cc1cc(C)nc(SCC(=O)NC(C)(C)C)n1	16.4	-0.3	0.0	-1.2
COCCNc1ccc2ncc(-c3cccc(NC(C)=O)c3)n2n1	6.4	0.5	0.4	56.1*
COc1ccccc1NC(=O)Cn1c(C)cc(=O)c2cccc(OC)c21	-10.4	0.4	0.0	37.5*
Cc1cccc(NC(c2ccccc2F)c2ccc3cccnc3c2O)n1 (centres undefined)	6.1	-1.4	-0.2	23.7
SMILES	MITF primary	GPR151 activ	FBW7 activator	TEAD-YAP inh
COc1ccc(S(=O)(=O)Cc2ccc(C(=O)NC(C)C)o2)cc1	-7.9	1.3	-0.1	-8.1
c1cc(-n2cnc3c(Nc4ccc5c(c4)OCO5)nc(NCCN4CCOCC4)nc32)cs1	21.6	-2.2	0.0	44.5*
O=C(NCCc1ccc(O)cc1)c1cc(N2CCN(Cc3ccc4c(c3)OCO4)CC2)nc2ccccc12	12.1	0.0	0.2	47.9*
Cc1nc2ccc(NS(=O)(=O)c3ccc(C(C)C)cc3)cc2s1	6.3	2.0	0.1	32.0*
Cn1c2c(c(=O)n(C)c1=O)C(c1ccc(F)cc1)C1=C(CC(C)(C)CC1=O)N2 (centres undefined)	2.9	-0.4	-0.1	10.2
Fc1ccccc1-c1cnn2ccc(NCc3cccnc3)nc12	12.7	0.3	0.0	41.6*
COc1cc(-c2cnc3c(NCc4cccnc4)nccn23)cc(OC)c1OC	-9.2	0.3	-0.1	39.3*
CC(=O)NC1=NN(C(C)=O)C(C)(c2cccc(OC(C)=O)c2)S1 (centres undefined)	0.0	1.1	0.1	63.8*
Oc1ccc(N=Nc2ncn[nH]2)c(O)c1	91.6*	-0.3	-0.4	10.8
CCc1ccc(N(C(=O)Nc2ccccc2C)C2=NCCC2)cc1	-3.6	1.0	0.1	-4.6
CC(C)c1ccc(NC(=O)CSc2ncccc2C(=O)NCCC2=CCCCC2)cc1	1.3	0.9	0.0	3.1
CCOC(=O)c1[nH]c2c([N+](=O)[O-])cc(OC)cc2c1-c1ccccc1	13.1	-0.1	-0.3	3.1
O=C(Nc1cccc(Cl)c1)C(=O)c1cn(CC(=O)N2CCCC2)c2ccccc12	3.7	0.3	0.3	0.9
COc1ccc(Br)cc1C1C=C(c2cccs2)Nc2nnnn21 (centres undefined)	17.1	-0.3	0.1	41.8*
CCCNC(=O)Cn1nc(C)n2c(cc3sc(C)cc32)c1=O	11.0	1.0	0.0	3.5
